The source of these data is PubChem BioAssay (NCATS).

Assay [1] is described as follows: Cell Viability - SK-N-SH (AID 435).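 Note: potency is the fitted concentration of half-maximal effect; compound exposure lasted 40 h at 37 °C.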 The settings on record: SK-N-SH neuroblastoma cell viability qHTS. In a few lines: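 CellTiter-Glo ATP luminescence, 20 min RT read; cells pre-plated 5 hr, compound 40 hr at 37 °C, 1500 cells/well, complete medium. Normalized DMSO = 0, 100 uM tamoxifen = 100% inhibition; Hill-fit AC50.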
Assay [2] in a line: Cell Viability - H-4-II-E (AID 543; active = well fitted curve in the direction sought with a large enough effect; an effect the other way counts as inactive or inconclusive;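 note: cells exposed to compound for 40 hours; % is set by controls: 0 for no effect and ±100 for the full control effect; nearly all actives have a fitted effect of over 35% in size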). The settings on record: H-4-II-E rat hepatoma viability; series mostly up to 92.2 µM. In a few lines:
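Here, cytotoxicity is measured in the rat hepatoma line H-4-II-E as loss of intracellular ATP after 40 hr compound treatment, detected by luciferase luminescence.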

The nature of assay [3]: MultiTox-Fluor Cytotoxicity Assay - LYMP1-001 - Live Cells (AID 947; active = well fitted curve in the direction sought with a large enough effect; an effect the other way counts as inactive or inconclusive;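 note: 0% = DMSO only and full inhibition = tetraoctylammonium bromide control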). As to conditions: LYMP1-001 lymphoblastoid cells, live-cell protease fluorescence viability; series mostly up to 92.2 µM.
Assay [4] deals with Estrogen receptor (Homo sapiens) (UniProt P03372). The assay can be described thus: qHTS assay for small molecule antagonists of estrogen receptor alpha signaling (AID 588513; active = well fitted curve in the direction sought with a large enough effect in the signal ratio, with a control signal flat, not every such curve was filed as active; the % refers to the signal ratio; note: % is set by controls: 0 for no effect and ±100 for the full control effect). The settings on record: ER-alpha-UAS-bla HEK293, beta-lactamase ratio, antagonist mode; series mostly up to 76.9 µM. In a few lines:
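Beta-lactamase reporter, antagonist mode, HEK 293 GripTite cells; 0.5nM E2 stimulus, 18 h, 37 C; CCF4 dye 2 h RT; fluorescence. IC50 and efficacy from Hill fits, normalized to E2 and DMSO.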

Assay [5] has the same target. The assay can be described thus: qHTS assay for small molecule agonists of estrogen receptor alpha signaling (AID 588514).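 Note: 0% = vehicle only and 100% = reference agonist; nearly all actives have a fitted effect of over 70% in size.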 The settings on record: ER-alpha-UAS-bla HEK293, beta-lactamase ratio, 18 h; series mostly up to 76.8 µM. Summed up: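 Reporter-gene assay. […] controls beta-lactamase in HEK 293 GripTite cells; after 18 hrs with compound, CCF4 substrate is added for 2 hrs and fluorescence is read.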

Assay [6] in a line: qHTS assay for small molecule antagonists of peroxisome proliferator-activated receptor delta signaling (AID 588535; active = well fitted inhibition curve with a large enough effect in the signal ratio, with a control signal flat, not every such curve was filed as active; the % refers to the signal ratio;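 for max response: cells co-treated with a PPAR-delta agonist as stimulator during compound exposure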). As to conditions: HEK293T PPARd-UAS-bla, beta-lactamase FRET ratio, 18 h; 460 nm channel. In a few lines:
(§1)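 Cells were seeded at 4000 per well in assay medium containing 2% charcoal/dextran FBS and held 5 hrs at 37 C. Compounds were then added for 18 hrs. CCF4 substrate was applied for 2 hrs at room temperature before fluorescence reading.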

The target of assay [7] is Peroxisome proliferator-activated receptor delta (Homo sapiens) (UniProt Q03181). Described as above. As to conditions: HEK293T PPARd-UAS-bla, beta-lactamase FRET ratio, 18 h; series mostly up to 76.7 µM. In a few lines:
as §1

Assay [8] deals with Thyroid hormone receptor beta (Homo sapiens) (UniProt P10828). Description: qHTS assay for small molecule antagonists of thyroid hormone receptor beta signaling (AID 588547; active = well fitted inhibition curve with a large enough effect in the signal ratio, with a control signal flat, not every such curve was filed as active; the % refers to the signal ratio;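 note: cells stimulated with 0.4 nM T3 agonist during compound exposure; % is set by controls: 0 for no effect and ±100 for the full control effect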). As to conditions: TR-UAS-bla HEK293, beta-lactamase ratio, antagonist mode, 18 h. Summed up:
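TR-UAS-bla GripTite HEK293 cells in 2% charcoal/dextran FBS medium; compounds 0.59 nM to 92 uM with T3 at 0.4nM final, 18 h at 37 C. Beta-lactamase read by CCF4 fluorescence (460/530 nm); Hill fits gave IC50 and efficacy.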

Assay [9] in a line: qHTS assay for small molecule agonists of the antioxidant response element (ARE) signaling pathway (AID 651741; active = well fitted activation curve with a large enough effect in the signal ratio; the % refers to the signal ratio; note: potency is the fitted concentration of half-maximal effect; for activation: % of control where 0% means no effect). The settings on record: HepG2 ARE-bla reporter, beta-lactamase FRET ratio, 16 h; series mostly up to 96 µM. Summed up:
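HepG2 ARE-bla cells plated at 2,000 cells/well and incubated 5 h at 37 C/5% CO2 received 23 nL compound in DMSO. After 16 h at 37 C, LiveBLAzer B/G FRET substrate was applied for 2 h at room temperature and fluorescence read.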

Assay [10] in a line: qHTS assay for small molecule disruptors of the mitochondrial membrane potential - 1 hr assay (AID 651754). Note: % is set by controls: 0 for no effect and ±100 for the full control effect; nearly all actives have a fitted effect of over 35% in size. As to conditions: series mostly up to 92.2 µM. In a few lines:
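Steps: seed HepG2 cells and let attach overnight; pin-transfer compound or vehicle; incubate 1 hr at 37C; add Mito-MPS dye for 30 min; read two-channel fluorescence for monomer and aggregate forms.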

Assay [11] has as its target Nuclear receptor ROR-gamma (Homo sapiens) (UniProt P51449). Description: qHTS assay for small molecule antagonists of the retinoid-related orphan receptor gamma (ROR-gamma) signaling pathway (AID 651802; active = well fitted curve in the direction sought with a large enough effect; an effect the other way counts as inactive or inconclusive;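 note: CHO cells with doxycycline-induced ROR-gamma expression; luciferase reporter luminescence driven by ROR response element; % is set by controls: 0 for no effect and ±100 for the full control effect; nearly all actives have a fitted effect of over 60% in size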). The settings on record: ROR-gamma antagonist cell reporter assay; series mostly up to 92.2 µM. In a few lines:
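Antagonism is scored as a fall in luminescence from a RORE-luciferase reporter in CHO cells expressing ROR under a TET-inducible promoter, measured 16hr after doxycycline induction in the presence of compound.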

Assay [12] addresses Glucocorticoid receptor (Homo sapiens) (UniProt P04150). Description: qHTS assay for small molecule antagonists of glucocorticoid receptor signaling (AID 588533; active = well fitted inhibition curve with a large enough effect in the signal ratio, with a control signal flat, not every such curve was filed as active; the % refers to the signal ratio; note: % is set by controls: 0 for no effect and ±100 for the full control effect). The settings on record: HeLa MMTV-bla, GRE beta-lactamase ratio, antagonist mode, 18 h; series mostly up to 76.8 µM. In a few lines:
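Antagonist-mode qHTS: compound titrations added to GRE-bla HeLa cells, then dexamethasone 2 nM final; 18 h, 37 C. CCF4 FRET fluorescence normalized to dexamethasone and DMSO; IC50 from Hill fit.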

In assay [13] the target is Vitamin D3 receptor (Homo sapiens) (UniProt P11473). Description: qHTS assay for small molecule antagonists of vitamin D receptor signaling (AID 588541).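 Note: receptor activated by calcitriol during compound treatment; % is set by controls: 0 for no effect and ±100 for the full control effect.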 The settings on record: HEK293T VDR-UAS-bla, beta-lactamase ratio, antagonist mode; series mostly up to 76.7 µM. In a few lines:
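VDR-UAS-bla HEK293T cells in 2% charcoal-stripped FBS were stimulated with 1-alpha,25-dihydroxyvitamin D3 (3 nM final) plus compound for 16 h at 37 C. The beta-lactamase CCF4 readout was normalized to 50 nM agonist and DMSO, and Hill fits gave IC50.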

Assay [14] can be described thus: qHTS assay for small molecule activators of the nuclear factor-kappa B (NF-kB) signaling pathway (AID 651749; active = well fitted activation curve with a large enough effect in the signal ratio; the % refers to the signal ratio; note: % of control where 0% means no effect). As to conditions: NF-kB-bla ME-180 cells, beta-lactamase FRET ratio, 16 h; stronger effect = higher value. Summed up: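 Incubation lasted 16 hr at 37C in 5% CO2 after 23 nL compound addition to ME-180 NF-kB-bla cells. Activation appears as beta-lactamase-mediated FRET loss.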

Assay [15] is described as follows: qHTS assay for small molecule disruptors of the mitochondrial membrane potential - 5 hr assay (AID 651755). Note: % is set by controls: 0 for no effect and ±100 for the full control effect; nearly all actives have a fitted effect of over 40% in size. As to conditions: JC-1-type ratio dye; series mostly up to 92.2 µM. In a few lines:
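HepG2 cells (2,000/well), attached overnight, exposed to compound 5 hr at 37C, then Mito-MPS dye 30 min. Fluorescence read for monomers (490/535 nm) and aggregates (540/590 nm).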

The nature of assay [16]: qHTS assay for small molecule agonists of the antioxidant response element (ARE) signaling pathway measured by Nrf2-dependant transcriptional activity (AID 720636; active = well fitted curve in the direction sought with a large enough effect in the repeat runs; an effect the other way counts as inactive or inconclusive; note: % of control where 0% means no effect). The settings on record: ARE-luc HepG2, Nrf2 luciferase reporter, 16 h; series mostly up to 92.4 µM. Summed up: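 Attachment 6 hr at 37 C, then compound versus DMSO vehicle for 16 hr in ARE-luc HepG2 cells (1% dialyzed FBS); luminescence recorded 30 min after ONE-Glo addition at room temperature.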

A short description of assay [17]: Cell Viability - NIH 3T3 (AID 541; active = well fitted curve in the direction sought with a large enough effect; an effect the other way counts as inactive or inconclusive;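 note: cells exposed to compound for 40 hours; nearly all actives have a fitted effect of over 25% in size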; note: potency is the fitted concentration of half-maximal effect;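 for activity change, negative = cytotoxicity: plate controls were DMSO alone for no effect and tamoxifen positive control for full effect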). As to conditions: NIH 3T3 cell viability, qHTS; activity change, negative = cytotoxicity: at 92.2 µM (top of the series). Summed up: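 AC50 values reflect concentration-dependent loss of intracellular ATP in NIH 3T3 cells after 40 hr treatment in complete culture medium, quantified by luciferase-based luminescence.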
The target of assay [18] is Glucocorticoid receptor (Homo sapiens) (UniProt P04150). The assay can be described thus: qHTS assay for small molecule agonists of glucocorticoid receptor signaling (AID 588532; active = well fitted curve in the direction sought with a large enough effect in the signal ratio, with a control signal flat; the % refers to the signal ratio;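 note: 100% = dexamethasone at 0.1 µM and 0% = DMSO only wells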). As to conditions: HeLa MMTV-bla, beta-lactamase ratio, agonist, 18 h; stronger effect = higher value; percent of dexamethasone control, DMSO zero. In a few lines:
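Cells were plated and rested 3-5 h at 37 C, compounds were added in titration and incubated 18 h, then CCF4 substrate was loaded for 2 h at RT before reading blue/green fluorescence. EC50 came from Hill-equation fitting.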

Assay [19] addresses Peroxisome proliferator-activated receptor delta (Homo sapiens) (UniProt Q03181). The assay can be described thus: qHTS assay for small molecule agonists of peroxisome proliferator-activated receptor delta signaling (AID 588534).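 Note: 0% = DMSO basal wells and 100% = positive control agonist at 10 µM.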 As to conditions: HEK293T PPARdelta-UAS-bla, beta-lactamase ratio, 18 h; series mostly up to 76.7 µM. In a few lines: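 Reporter cells were plated and held 5 hrs at 37 C before compounds were added. After 18 hrs at 37 C, CCF4 dye was loaded for 2 hrs at RT and fluorescence measured.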

The target in assay [20] is Peroxisome proliferator-activated receptor gamma (Homo sapiens) (UniProt P37231). The assay can be described thus: qHTS assay for small molecule antagonists of peroxisome proliferator-activated receptor gamma signaling (AID 588537; active = well fitted inhibition curve with a large enough effect in the signal ratio, with a control signal flat, not every such curve was filed as active; the % refers to the signal ratio;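 note: reporter cells co-stimulated with 50 nM rosiglitazone agonist during compound treatment; % of control where 0% means no effect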). The settings on record: HEK293 PPARg-UAS-bla, beta-lactamase ratio, antagonist mode; series mostly up to 76.8 µM. Summed up:
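Step one: plate 3000 HEK293 UAS-bla cells per well in medium with 1% stripped serum and hold 6-6.5 h at 37 C. Step two: add compound and 50 nM agonist for 16 h. Step three: CCF4 loading, fluorescence read.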

Structures are written as SMILES. Values joined by “and” are separate entries in the source; they are usually repeats but may differ in a detail not shown here. Equal values may be shown once. Results filed as inconclusive are left out. Active and inactive are the calls of the source. Unless noted, calls come from the whole dose curve.

Chain of Nuclear receptor ROR-gamma (Homo sapiens) (P51449 whole entry, looked up): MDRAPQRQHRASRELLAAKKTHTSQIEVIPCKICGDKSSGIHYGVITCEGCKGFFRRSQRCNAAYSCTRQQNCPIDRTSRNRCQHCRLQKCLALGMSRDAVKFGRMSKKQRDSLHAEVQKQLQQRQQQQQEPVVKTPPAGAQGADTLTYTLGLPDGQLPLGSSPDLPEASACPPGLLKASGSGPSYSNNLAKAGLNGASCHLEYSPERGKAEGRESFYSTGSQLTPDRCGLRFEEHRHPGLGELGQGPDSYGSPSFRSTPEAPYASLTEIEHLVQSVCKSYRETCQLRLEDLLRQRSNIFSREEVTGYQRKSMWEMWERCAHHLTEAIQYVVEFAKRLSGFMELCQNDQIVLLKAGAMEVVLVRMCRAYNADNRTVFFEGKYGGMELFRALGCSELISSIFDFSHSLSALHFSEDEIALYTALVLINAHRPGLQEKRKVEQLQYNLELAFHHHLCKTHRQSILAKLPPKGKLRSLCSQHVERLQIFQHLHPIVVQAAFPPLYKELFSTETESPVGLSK
Chain of Glucocorticoid receptor (Homo sapiens) (P04150 whole entry, looked up): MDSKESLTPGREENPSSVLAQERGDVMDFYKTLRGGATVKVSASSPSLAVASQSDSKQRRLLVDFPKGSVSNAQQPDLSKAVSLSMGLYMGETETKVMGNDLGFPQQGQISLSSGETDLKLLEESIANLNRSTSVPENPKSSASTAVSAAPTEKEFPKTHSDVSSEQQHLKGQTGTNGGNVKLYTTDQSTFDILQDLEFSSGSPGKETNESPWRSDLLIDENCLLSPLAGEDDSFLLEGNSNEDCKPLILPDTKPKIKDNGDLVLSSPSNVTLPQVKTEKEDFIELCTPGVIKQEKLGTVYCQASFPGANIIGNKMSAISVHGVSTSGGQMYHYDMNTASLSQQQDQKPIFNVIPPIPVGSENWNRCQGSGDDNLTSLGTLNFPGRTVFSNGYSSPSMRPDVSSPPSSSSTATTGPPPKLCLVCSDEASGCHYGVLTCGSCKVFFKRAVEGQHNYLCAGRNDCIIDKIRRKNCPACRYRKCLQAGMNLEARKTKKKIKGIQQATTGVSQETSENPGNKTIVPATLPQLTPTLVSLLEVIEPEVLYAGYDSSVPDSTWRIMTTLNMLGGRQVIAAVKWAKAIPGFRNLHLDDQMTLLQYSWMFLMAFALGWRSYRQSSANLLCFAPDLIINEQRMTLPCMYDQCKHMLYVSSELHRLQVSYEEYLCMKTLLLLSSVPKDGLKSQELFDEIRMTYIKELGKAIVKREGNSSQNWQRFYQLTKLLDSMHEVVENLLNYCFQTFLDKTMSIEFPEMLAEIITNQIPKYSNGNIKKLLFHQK
Chain of Peroxisome proliferator-activated receptor delta (Homo sapiens) (Q03181 whole entry, looked up): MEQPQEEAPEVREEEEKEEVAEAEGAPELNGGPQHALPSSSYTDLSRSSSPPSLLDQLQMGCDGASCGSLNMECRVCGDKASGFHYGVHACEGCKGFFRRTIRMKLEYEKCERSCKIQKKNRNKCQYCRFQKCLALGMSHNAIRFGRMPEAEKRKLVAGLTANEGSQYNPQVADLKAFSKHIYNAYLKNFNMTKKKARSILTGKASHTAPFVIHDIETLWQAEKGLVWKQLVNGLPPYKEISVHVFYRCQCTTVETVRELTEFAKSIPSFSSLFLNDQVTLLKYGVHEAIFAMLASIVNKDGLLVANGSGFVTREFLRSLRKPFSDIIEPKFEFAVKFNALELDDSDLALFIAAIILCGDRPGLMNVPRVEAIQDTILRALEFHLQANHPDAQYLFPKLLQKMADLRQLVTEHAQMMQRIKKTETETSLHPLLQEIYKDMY
Chain of Thyroid hormone receptor beta (Homo sapiens) (P10828 whole entry, looked up): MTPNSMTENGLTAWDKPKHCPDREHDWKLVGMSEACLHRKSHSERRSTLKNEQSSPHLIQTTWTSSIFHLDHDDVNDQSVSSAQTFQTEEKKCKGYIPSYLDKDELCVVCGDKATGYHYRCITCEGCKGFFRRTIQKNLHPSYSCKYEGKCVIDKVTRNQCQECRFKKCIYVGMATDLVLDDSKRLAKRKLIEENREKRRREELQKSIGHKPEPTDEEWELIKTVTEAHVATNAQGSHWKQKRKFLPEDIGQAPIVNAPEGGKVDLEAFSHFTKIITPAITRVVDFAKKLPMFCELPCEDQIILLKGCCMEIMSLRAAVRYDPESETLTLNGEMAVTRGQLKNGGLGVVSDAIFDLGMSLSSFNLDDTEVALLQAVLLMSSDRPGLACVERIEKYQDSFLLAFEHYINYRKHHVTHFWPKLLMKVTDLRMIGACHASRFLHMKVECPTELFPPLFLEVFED
Chain of Estrogen receptor (Homo sapiens) (P03372 whole entry, looked up): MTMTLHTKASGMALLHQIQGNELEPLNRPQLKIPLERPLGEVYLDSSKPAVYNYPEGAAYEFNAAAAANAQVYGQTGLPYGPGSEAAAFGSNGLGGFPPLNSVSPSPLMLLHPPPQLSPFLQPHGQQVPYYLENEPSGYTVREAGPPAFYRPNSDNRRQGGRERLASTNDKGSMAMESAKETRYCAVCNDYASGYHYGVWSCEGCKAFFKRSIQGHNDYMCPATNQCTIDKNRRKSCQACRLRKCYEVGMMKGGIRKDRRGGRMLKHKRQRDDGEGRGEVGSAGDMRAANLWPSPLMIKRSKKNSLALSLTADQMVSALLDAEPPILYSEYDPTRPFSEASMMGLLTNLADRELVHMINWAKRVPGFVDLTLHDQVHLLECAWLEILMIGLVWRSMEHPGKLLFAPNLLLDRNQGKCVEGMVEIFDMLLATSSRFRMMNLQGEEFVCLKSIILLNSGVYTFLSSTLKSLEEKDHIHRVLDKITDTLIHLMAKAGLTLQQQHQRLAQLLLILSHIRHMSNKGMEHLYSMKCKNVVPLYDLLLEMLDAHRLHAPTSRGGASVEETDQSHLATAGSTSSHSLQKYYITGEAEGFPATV
Chain of Peroxisome proliferator-activated receptor gamma (Homo sapiens) (P37231 whole entry, looked up): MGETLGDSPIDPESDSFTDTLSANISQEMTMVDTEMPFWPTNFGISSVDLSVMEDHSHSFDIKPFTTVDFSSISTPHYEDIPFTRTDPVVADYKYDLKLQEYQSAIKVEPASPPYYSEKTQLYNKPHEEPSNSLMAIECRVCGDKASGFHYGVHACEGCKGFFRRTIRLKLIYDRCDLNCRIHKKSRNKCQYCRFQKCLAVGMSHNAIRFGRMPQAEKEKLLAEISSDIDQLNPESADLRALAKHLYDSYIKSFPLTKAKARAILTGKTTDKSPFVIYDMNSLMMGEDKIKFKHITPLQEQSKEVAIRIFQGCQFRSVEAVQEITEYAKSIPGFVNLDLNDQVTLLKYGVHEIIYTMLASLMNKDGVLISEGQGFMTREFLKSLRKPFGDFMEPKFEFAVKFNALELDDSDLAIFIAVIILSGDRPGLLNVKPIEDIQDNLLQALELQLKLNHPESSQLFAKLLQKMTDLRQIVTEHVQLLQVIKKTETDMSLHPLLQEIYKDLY
Chain of Vitamin D3 receptor (Homo sapiens) (P11473 whole entry, looked up): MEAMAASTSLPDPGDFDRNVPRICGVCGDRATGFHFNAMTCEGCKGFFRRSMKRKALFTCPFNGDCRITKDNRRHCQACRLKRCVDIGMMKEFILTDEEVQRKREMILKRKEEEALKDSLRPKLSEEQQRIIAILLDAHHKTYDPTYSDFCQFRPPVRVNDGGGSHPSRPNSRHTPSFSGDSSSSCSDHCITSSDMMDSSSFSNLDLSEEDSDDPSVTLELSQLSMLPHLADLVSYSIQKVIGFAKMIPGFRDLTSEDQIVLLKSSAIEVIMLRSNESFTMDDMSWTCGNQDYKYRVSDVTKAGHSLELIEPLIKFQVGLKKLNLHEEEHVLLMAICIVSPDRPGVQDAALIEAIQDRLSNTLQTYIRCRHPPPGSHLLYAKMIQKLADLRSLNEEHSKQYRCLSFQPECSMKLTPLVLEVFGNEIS

`CCCCC#N`: the Potency in assay [1] was > 92 µM (inactive). The Potency result in [2], in assay [4], in assay [5], in assay [9], in assay [10] and in assay [11] was “inactive” in each case. Moreover, the call in [3] and in assay [7] was inactive. The max response in assay [6] is -3.23%. In [8], the activity change % (negative = inhibition) is -12.9% (inactive).
`Nc1ncc([N+](=O)[O-])s1`: in assay [1], the Potency was > 92 µM (inactive). Besides, the Potency result in assay [2], in [4], in assay [5], in [15], in assay [11] and in assay [16] was “inactive” in each case. Besides, the result in assay [3], in [12], in [7] and in assay [13] was inactive. Further, in assay [6], the max response came out at 30.2%. In [8], the activity change % (negative = inhibition) is -7.23% (inactive). Further, the activation in assay [14] was 0.765% (inactive).
As to `CCOC(=O)CC(SP(=O)(OC)OC)C(=O)OCC` (centres undefined), the Potency is > 92 µM (inactive) in [1] and 42.2 µM (active) in [9]. Moreover, the Potency entry in assay [17], in assay [2], in [20] and in assay [16] was “inactive” in each case. The activation in assay [18] is 2.95% (inactive); in assay [14], -1.06% (inactive) and 1.21% (inactive). The outcome in assay [12] and in [19] was inactive. In addition, in assay [8], the activity change % (negative = inhibition) is -9.27% (inactive) and -19.3% (inactive).
As to `c1ccc(P(c2ccccc2)c2ccccc2)cc1`, the figures for the Potency in assay [1], in [17] and in assay [9] were > 92 µM (inactive), 25.1 µM (active) and 37.6 µM (active), respectively. For the same molecule, the Potency entry in [2], in [4], in assay [5], in [20], in [15] and in assay [11] was “inactive” each time. Moreover, in assay [16], the Potency result is “inactive”. For the same molecule, the molecule was classed as inactive in assay [3], in assay [12], in [19] and in assay [7]. Further, the activation in assay [18] was 1.22% (inactive); in [14], -0.914% (inactive). In addition, the max response in [6] stood at 58.2%. Moreover, the activity change % (negative = inhibition) in assay [8] is 5.79% (inactive).
